Screen size: about 320,000 compounds; about 22,000 (6.9%) were called active. About 27% were inconclusive and are not listed. Many of the other results were omitted from the sample, so actives are more common in it than they were. A number with no mark means an inactive call. Calls come from the whole dose curve; as a rule, active = well fitted inhibition curve with a large enough effect; inconclusive = small, poorly fitted or top-dose-only effect, or another doubt; inactive = no such curve, though single readings can be large or run the other way.
% is set by controls: 0 for no effect and ±100 for the full control effect; potency is the fitted concentration of half-maximal effect.

This experiment can be described thus: Primary qHTS for delayed death inhibitors of the malarial parasite plastid, 96 hour incubation. Conditions: P. falciparum luciferase reporter growth; series mostly up to 28.7 µM; activity change, negative = inhibition: at the top concentration. The procedure, abridged: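 P. falciparum expressing integrated firefly luciferase, in erythrocytes at 2% hematocrit, 0.05% parasitemia, incubated with compounds 96 h at 37 C, 5% CO2. Growth inhibition read as loss of luminescence; two-generation exposure targets delayed-death apicoplast inhibitors.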
On the technique in general: Quantitative high-throughput screening tests each substance at several concentrations.
For the compound `O=C(Nc1nnc(Cc2ccc(Cl)cc2)s1)c1ccncc1`, the “activity change, negative = inhibition” value was 9.34%.
For the compound `CSc1ccccc1NC(=O)c1cc(Cl)sc1Cl`, the “activity change, negative = inhibition” value was -2.6%.
In the case of `Cc1ccc2nc(-c3ccc(Br)cc3)cn2c1`, the “activity change, negative = inhibition” value was 238%.
Take `Cn1c(=O)c2c(nc(Br)n2CCSc2nc3ccccc3o2)n(C)c1=O`: the “activity change, negative = inhibition” value was 21.3%.
Regarding `COc1ccc(NC(=O)C2CCCN(S(=O)(=O)c3cccc4cccnc34)C2)cc1OC` (stereo unspecified), the Potency was 10.4 µM (active).
Take `CC(C)c1ccc(NC(=O)COC(=O)c2ccc(CN3CCCC3=O)cc2)cc1`: the “activity change, negative = inhibition” value was 0%.
Turning to `O=C1CCN(Cc2ccc([N+](=O)[O-])cc2)CCN1[C@H](CO)Cc1ccccc1`, the “activity change, negative = inhibition” value was 3%.
Regarding `COC(=O)c1cc(OCC(=O)NC2CCCc3ccccc32)cc(C(=O)OC)c1` (stereo unspecified), the “activity change, negative = inhibition” value was 4.97%.
In the case of `CCOC(=O)c1nnn(-c2nc(OC)nc(N(C)C)n2)c1-c1ccccc1`, the Potency is 2.33 µM (active).
With `O=C(/C=C\c1cn(-c2ccccc2)nc1-c1cccs1)N1CCOCC1`, the Potency was 10.4 µM (active).
For the compound `CCC(C(=O)OC)n1cnc2c(oc3ccccc32)c1=O` (stereo unspecified), the “activity change, negative = inhibition” value is -14.6%.
Consider `Cc1cccc(C(=O)NC(=S)N(C)C2CCCCC2)c1`, for which the “activity change, negative = inhibition” value is -85.4%.
With `CCc1ccc(NC(=O)CS(=O)CC(=O)N2CCN(c3ccccc3F)CC2)cc1` (stereo unspecified), the “activity change, negative = inhibition” value was 10.1%.
Still for that read-out and setting: with `CC1(C)NC(=O)N(CC(=O)N2CCN(S(=O)(=O)c3ccccc3F)CC2)C1=O` the figure was -1.59%; with `O=S(=O)(Nc1ccccc1)c1ccc(NS(=O)(=O)c2cccs2)cc1`, 409%.
As to `NNC(=O)c1ccc(COCC(F)(F)C(F)F)cc1`, the “activity change, negative = inhibition” value was -23.4%.
Turning to `COc1ccc(-c2[nH]nc3c2C(c2ccncc2)C(C#N)=C(N)O3)cc1` (stereo unspecified), the Potency was 4.65 µM (active).
As to `CC1C(=O)Nc2ccccc2N1C(=O)c1ccc(F)cc1F` (stereo unspecified), the “activity change, negative = inhibition” value is 4.46%.
As for `N/C(=N\OC(=O)Cc1ccccc1[N+](=O)[O-])c1ccc(Br)cc1`, the activity change, negative = inhibition is 12.7% [at 5.75 µM].
For the compound `CC(=O)NS(=O)(=O)c1ccc(NC(=O)/C=C/c2ccccc2Cl)cc1`, the “activity change, negative = inhibition” value is 2.7%.
Turning to `CN1CCN(C(=O)C2=C[C@H](c3ccc4c(c3)OCO4)C[C@H](OCc3ccc(CO)cc3)O2)CC1`, the “activity change, negative = inhibition” value was -0.234%.
As to `O=C(COC(=O)Cn1cnc2ccccc2c1=O)NCc1ccccc1Cl`, the “activity change, negative = inhibition” value is 61.1%.
Regarding `COC(=O)c1cccc(C(=O)N2CCCC(Nc3ccc4c(c3)OCCO4)C2)c1` (stereo unspecified), the “activity change, negative = inhibition” value is -13.8%.
Same read-out and setting: under `COc1ccc(-n2nc3c(c2NC(=O)Cc2cccc(C)c2)CS(=O)C3)cc1` (stereo unspecified) stands -26.6%.
Turning to `Cc1csc(=O)n1CC(=O)OCC(=O)N(CC(C)C)c1c(N)n(Cc2ccccc2)c(=O)[nH]c1=O`, the “activity change, negative = inhibition” value was 22.2%.
Turning to `O=C(Nc1cccc(NC(=O)c2cccc(F)c2)c1)c1ccccc1`, the “activity change, negative = inhibition” value is 37.7%.
Turning to `COC(=O)c1ccc(C(NC(=O)OCc2ccccc2)/C(C)=C/[C@@H](C)C(=O)NCc2ccc(OC)c(OC)c2)cc1` (stereo partly specified), the Potency is 11.7 µM (active).
With `CS(=O)(=O)c1ccc2nc(NC(=O)c3ccc(N4CCCC4=O)cc3)sc2c1`, the “activity change, negative = inhibition” value was 5.19%.
Same read-out and setting: under `COc1ccc(/C=C(\C#N)C(=O)OCC(=O)N(C)C2CCS(=O)(=O)C2)cc1` (stereo unspecified) stands 11.7%; under `CC(C)C(=O)NCC(c1cccs1)S(=O)(=O)c1ccc(F)cc1` (stereo unspecified), 19.9%.
As for `O=C(NC1CC1)C(Cc1ccccc1)NS(=O)(=O)c1ccccc1F` (stereo unspecified), the “activity change, negative = inhibition” value was 11.3%.
Turning to `CN(CC(=O)NNC(=O)CNC(=O)c1ccccc1Cl)S(=O)(=O)c1ccc(Cl)cc1`, the “activity change, negative = inhibition” value was 16.9%.
In the case of `CC1CCN(CC(=O)c2c[nH]c3ccccc23)CC1`, the “activity change, negative = inhibition” value was 52.6%.
On to `Cc1ccc(C)c(SCc2nc3sc(C(=O)O)c(C)c3c(=O)[nH]2)c1`, for which the “activity change, negative = inhibition” value is 15.7%.
On to `Fc1cccc(Cl)c1COc1ccc(-c2nnco2)cc1`, for which the “activity change, negative = inhibition” value is -3.53%.
The same measure, in the same setting: with `C=CCOc1ccccc1NC(=O)CN1C(=O)CNC1=O` the figure was 15.9%; with `O=C(Cc1ccc(-c2ccccc2)cc1)NC(c1ccccc1)c1ccccc1`, -28.6%.
As for `CC(C)CN(C(=O)CSc1nncn1C)C1CCS(=O)(=O)C1` (stereo unspecified), the “activity change, negative = inhibition” value is 45.5%.
On to `COc1cc(C(=O)OC2CCOC2=O)c([N+](=O)[O-])cc1OC` (stereo unspecified), for which the “activity change, negative = inhibition” value was 15%.
In the case of `COc1ccccc1N1CCN(S(=O)(=O)c2ccc3c(c2)NC(=O)CS3)CC1`, the Potency is 11.7 µM (active).
For the compound `CN(C(=O)CN1C(=O)NC(C)(CCc2ccccc2)C1=O)c1ccccc1` (stereo unspecified), the “activity change, negative = inhibition” value was 38.7%.
Still for that read-out and setting: under `Cc1ccc(N2C(=O)CC(Nc3cccc4ccccc34)C2=O)cc1` (stereo unspecified) stands 26.3%.
For the compound `Fc1ccccc1/C=C1\CCCC2=C1Nc1ncnn1C2c1ccccc1F` (stereo unspecified), the Potency was 1.04 µM (active).
On to `Cc1ccc(C(=O)NCCNC(=O)c2cnccn2)cc1`, for which the “activity change, negative = inhibition” value was 0.273%.
For the compound `O=C(c1ccccc1)N1CCC(CC2CC(c3ccc(Cl)cc3)=NO2)(C(=O)NCC2CCCCC2)CC1` (stereo unspecified), the Potency was 1.04 µM (active).
For the compound `CCS(=O)(=O)N1CCN(C(=O)c2cccs2)CC1`, the Potency is 4.65 µM (active).
In the case of `Cc1ccc(-c2nc(CS(=O)CC(=O)NC3CCCC3)c(C)o2)cc1` (stereo unspecified), the Potency was 4.65 µM (active).
Take `CCC(=O)Nc1ccc2nn(-c3ccc(F)cc3)nc2c1`: the “activity change, negative = inhibition” value is 0%.
On the same count and under the same terms, with `CC1CCN(C(=O)c2cc3nc(C4CC4)cc(C(F)(F)F)n3n2)CC1` the figure was 9.96%; with `COc1cc(-c2n[nH]c(=S)n2Cc2ccccc2)cc(OC)c1OC`, -5.2%.
Turning to `Cc1ccc(S(=O)(=O)NCC(=O)N(CC(=O)NCC2CCCO2)c2cccc(F)c2)cc1` (stereo unspecified), the “activity change, negative = inhibition” value is 38.5%.

(Values after PubChem BioAssay AID504834 (National Center for Advancing Translational Sciences (NCATS), 2011).)
